Screens deposited in PubChem BioAssay by National Center for Advancing Translational Sciences (NCATS).
The list is not random: actives were taken first. Their share in the collection is about 3.8%.
OvCa metastasis: ovarian cancer metastasis inhibition, 3D TME model. SKOV3ip1-GFP adhesion/invasion on 3D omental model, fluorescence. Potency, µM (titrated, usually from 45.8 µM), without a hit: at the top dose activity change, negative = inhibition, actives largely listed as inhibitors. 0.1% of 46,000 active. AID 1963576;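 further: potency means the concentration at half of the fitted maximal effect; plate controls were DMSO wells for no effect and tomatine positive control wells for full effect; nearly all actives have a fitted effect of over 65% in size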
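A 3D layer of primary human omental fibroblasts, mesothelial cells, fibronectin and collagen I, grown 48 hr, received SKOV3ip1-GFP cells in serum-free medium plus compounds at 0.36-46 umol/L. After 2 hr RT and 16 hr 37 C, fixed adherent GFP cells were counted; normalized to DMSO and tomatine.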
B2AR arrestin ag: agonists recruiting beta-arrestin to human beta2-adrenergic receptor; 44,000 tested, under 10 active; Potency, µM (top dose mostly 46.1 µM), most hits filed as activators; HTLA Tango cells, beta-arrestin recruitment, luciferase luminescence, 18 h; AID 1347077;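 further: potency means the concentration at half of the fitted maximal effect; 0% = DMSO and full agonism = EC100 isoproterenol or metaproterenol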
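Tango cells (recombinant beta2-AR, beta-arrestin, tTA-driven luciferase), 1500/well in DMEM 1% FBS, treated 18 h at 37 °C with compounds up to 46 µM; luciferin mix added, luminescence read after 15 min; %activity curves fitted and curve-classed.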
NTMT1 inh: inhibitors of human N-terminal methyltransferase NTMT1. Q9BV86. NTMT1 MTase-Glo SAH luminescence, purified enzyme. Potency, µM (series often up to 114 µM), inactives show top-dose activity change, negative = inhibition, actives largely listed as inhibitors. 2.5% of 59,000 active. AID 1645870;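 further: potency means the concentration at half of the fitted maximal effect; plate controls were DMSO vehicle for no effect and no enzyme for full effect; nearly all actives have a fitted effect of over 65% in size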
GALK inhibitor: inhibits human galactokinase; P51570; AID 1347072; 44,000 tested, under 10 active; recombinant GALK, Kinase-Glo ATP luminescence, 1 h; Potency, µM (series often up to 57.5 µM), for the others: at the top dose activity, negative = inhibition, most hits filed as inhibitors;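 further: plate controls were full GALK reaction for no effect and reaction lacking GALK for full effect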
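Human GALK (5 nM) was incubated with 35 uM ATP and 100 uM galactose in 20 mM HEPES pH 8.0 with MgCl2, NaCl, DTT and BSA for 1 h at room temperature. Remaining ATP was measured by Kinase-Glo Plus luminescence.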
PTAP-TSG101 blk: blocks PTAP binding to human TSG101, validation. Potency, µM (highest dose often 115 µM), actives largely listed as inhibitors. 44,000 tested, under 10 active. Fluorescence polarization, FITC-PTAP peptide/Tsg101, 20 min. Q99816; further: potency means the concentration at half of the fitted maximal effect; 0% is about no effect
Target sequence (Q99816 whole entry, looked up): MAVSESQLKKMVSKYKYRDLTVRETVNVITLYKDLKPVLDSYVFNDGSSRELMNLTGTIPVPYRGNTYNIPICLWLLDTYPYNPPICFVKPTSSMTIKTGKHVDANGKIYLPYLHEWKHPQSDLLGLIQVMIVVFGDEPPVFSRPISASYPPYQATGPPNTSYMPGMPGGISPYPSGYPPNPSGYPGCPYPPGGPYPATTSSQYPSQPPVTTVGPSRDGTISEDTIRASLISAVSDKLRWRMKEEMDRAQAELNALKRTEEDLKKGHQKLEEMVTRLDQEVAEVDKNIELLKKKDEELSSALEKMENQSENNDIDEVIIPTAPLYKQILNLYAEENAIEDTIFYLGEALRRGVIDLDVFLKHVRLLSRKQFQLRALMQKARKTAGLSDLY
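Compounds pinned into 10 uM Tsg101 binding domain, then 50 nM FITC-PTAP peptide added in pH 7.5 HEPES buffer; FP read after 20 min, room temperature. Total S+P intensity flags fluorescent compounds; active cut-off <25 µM, efficacy <60%.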
DRV1 agonist: agonists of human resolvin D1 receptor DRV1 (GPR32) | O75388 | AID 1346428 | 2.5% of 48,000 active | CHO-K1 GPR32 beta-arrestin PathHunter luminescence, 90 min; zero percent set by DMSO-only wells | activation, % at 76.9 µM;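 active means activation of at least 60% and not above a set upper limit, about 1 call in 100 departs from these limits; inconclusive means activation of 40% to 60%, or above that upper limit; inactive means activation under 40%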; further: 0% is about no effect
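PathHunter beta-arrestin recruitment in CHO-K1 cells stably expressing ProLink-tagged GPR32. Cells were exposed to compound for 90 min at 37 C, then chemiluminescence was read after 1 h detection at ambient temperature; DMSO served as basal control.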
Active calls of the source: *; i = inactive; u = inconclusive; x = not tested or not shown; ! = not confirmed by another sample; [ ] = remark or other dose. Unless noted, the call rests on the fitted dose curve; in most records, active means well fitted curve in the direction sought with a large enough effect; inconclusive means small, poorly fitted or top-dose-only effect, or another doubt; inactive means no such curve, though single readings can be large; an effect the other way counts as inactive or inconclusive.

SMILES	OvCa metastasis	B2AR arrestin ag	NTMT1 inh	GALK inhibitor	PTAP-TSG101 blk	DRV1 agonist
CCOc1ccccc1N1CC(c2nc3ccccc3n2CCCOc2ccc(OC)cc2)CC1=O (stereo unspecified)	6.5%	i	0.0%	-0.7%	i	1.2
CCN(c1ccccc1)S(=O)(=O)c1ccc(NC(=O)c2cc(=O)c3cc(C)ccc3o2)cc1	-8.7%	i	u	2.7%	i	-0.2
CCOC(=O)c1ccc(NC(=O)CSc2nnc(CNC(=O)c3ccc(OC)cc3)n2CC)cc1	i	i	79.4µM*	-1.6%	i	-0.1
CCC(=O)N1CCc2cc(Br)cc(S(=O)(=O)N3CCCC(C(=O)N(C)c4ccc(Br)cc4)C3)c21 (stereo unspecified)	-2.8%	i	89.1µM*	-0.3%	i	-4.7
CN(C)CCC[C@@]1(c2ccc(F)cc2)OCc2cc(C#N)ccc21	x	x	25.1µM*	x	x	-3.0
Cc1c(-c2ccc(O)cc2)n(Cc2ccc(OCCN3CCCCCC3)cc2)c2ccc(O)cc12	1.5%	x	u	x	x	4.1
CCSc1nn(CC(=O)Nc2ccc(C(=O)OC)cc2)c(N)c1S(=O)(=O)c1ccc(C)cc1	-1.8%	i	-3.5%	-2.2%	i	11.4
CC1=C(C(=O)OCc2ccc(C)cc2)C(c2ccccc2F)CC(=O)N1 (stereo unspecified)	i	i	-8.6%	0.9%	i	66.8*
CCN(CC)CCOC(=O)c1ccc(NC(=O)c2cc3c(s2)-c2ccccc2OC3)cc1	-24.2%	i	u	-3.3%	i	u
COCCn1c(C)cc(O)c(C(c2ccc(F)cc2)N2CCC(C)CC2)c1=O (stereo unspecified)	5.0%	i	-1.8%	u	i	-6.0
CC1(c2ccccc2)OC(C(=O)O)=CC1=O (stereo unspecified)	x	x	u	x	x	-5.3
CCCCNc1nc2c(c(=O)n(C)c(=O)n2C)n1CC(O)COc1ccccc1C (stereo unspecified)	5.3%	i	u	1.5%	i	66.6*
COc1ccc(N2CCN(CCCNC(=O)c3ccc4nc(N5CCCCC5)sc4c3)CC2)cc1	i	i	22.4µM*	-0.3%	i	2.2
CC(C)C(NC(=O)c1ccc(O)cc1)C(=O)N1CCCC1C(=O)Nc1c(O)cccc1C(=O)O (stereo unspecified)	x	x	1.0%[29.8 µM]	x	x	x
Cc1ccc(NS(=O)(=O)c2cc3[nH]c(=O)c(=O)[nH]c3cc2C)cc1Cl	-10.4%	i	6.2%	-1.5%	i	-7.6
Cc1ccc2ccc3cc(C(=O)Nc4ccc(C)c(F)c4)nc3c2[nH]1	-6.0%	i	-12.2%	1.0%	i	60.4*
CCOC(=O)c1ccc(NC(=O)Cn2nc(SC)c(S(=O)(=O)c3ccc(Cl)cc3)c2N)cc1	-54.5%	i	0.2%	5.9%	i	69.5*
CCC(=O)N1CCc2cc(Br)cc(S(=O)(=O)CCC(=O)Nc3ccc(C)c(F)c3)c21	-2.2%	i	10.0%	0.4%	i	-2.6
COc1ccc(Cn2c(SCC(=O)Nc3ccc(OC)cc3)nc3ccccc32)cc1	2.5%	i	-14.2%	-2.3%	i	15.7
CCOC(=O)c1sc2ccccc2c1S(=O)(=O)Nc1ccc(N(C)C)cc1	-3.0%	i	-6.6%	2.0%	i	-12.7
CC(=O)c1ccc(NS(=O)(=O)c2ccc3[nH]c4c(c3c2)CCCCCC4)cc1	i	i	-5.6%	0.2%	i	72.7*
Cc1cc(-n2ccnc(NCCc3ccc(S(N)(=O)=O)cc3)c2=O)ccc1Br	-0.8%	i	-8.7%	4.4%	i	119.9*
CCCCCC=CCC=CCCCCCCCC(=O)OCC	x	x	0.3%[57.5 µM]	x	x	63.3*
O=C(CCC1N=C2c3ccccc3N=C(SCc3ccc(Cl)cc3)N2C1=O)NCCc1ccccc1 (stereo unspecified)	u	i	0.5%	-2.5%	i	-13.5
Clc1cccc(-n2ncc3c(NCCCc4ccccc4)ncnc32)c1	-17.6%	i	u	-0.8%	i	u
O=C(Nc1cccc(C(=O)OCc2cc(=O)n3nc(C4CC4)sc3n2)c1)c1cccc(Cl)c1	6.5%	i	6.4%	-1.1%	i	-9.6
